Rows were chosen to be rich in hits. Some 2.5% of all compounds tested hit in one or more screens of this group.
ATG4B inhibitor – ATG4B protease inhibitors, primary screen, biochemical, fluorescence, uHTS. Cysteine protease ATG4B (Homo sapiens), Q9Y4P1. ATG4B cleavage of LC3-PLA2, NBD-HPC fluorescence, 1 h. inhibition, % at 8.33 µM. 340,000 compounds, 0.51% hits; in the data active means inhibition above about 40%
Target sequence (Q9Y4P1 whole entry, looked up): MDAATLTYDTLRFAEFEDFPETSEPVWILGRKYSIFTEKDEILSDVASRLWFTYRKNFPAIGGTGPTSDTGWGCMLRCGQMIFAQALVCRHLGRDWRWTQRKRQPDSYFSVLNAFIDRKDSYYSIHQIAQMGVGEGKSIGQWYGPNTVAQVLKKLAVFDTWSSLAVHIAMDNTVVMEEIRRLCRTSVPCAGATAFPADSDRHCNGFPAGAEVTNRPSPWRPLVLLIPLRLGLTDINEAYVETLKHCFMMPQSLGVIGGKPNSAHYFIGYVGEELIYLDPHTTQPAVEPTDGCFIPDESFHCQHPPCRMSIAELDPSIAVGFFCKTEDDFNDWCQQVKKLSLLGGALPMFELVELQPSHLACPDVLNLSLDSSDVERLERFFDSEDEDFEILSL
SUMO Mot1 rescue – yeast Mot1-301 growth rescue at high temperature, primary screen, SUMOylation pathway inhibitor project, S. cerevisiae, ATP luminescence, 38.5C. S. cerevisiae Mot1-301 growth rescue; percent above DMSO median, 100 means doubled. growth rescue, % at 18.8 µM. 320,000 compounds, 1% hits;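 active means every valid replicate shows activation above 250% relative to neutral control wells; inactive means the rest, any valid replicate at or below 250%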;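 further: OY570 slx delta 5 strain wells were the positive control but not used for scaling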
AI-2 QS modul – Vibrio harveyi AI-2 quorum sensing modulators, primary screen, JMH597 strain, luminescence/OD600 ratio; AID 2094, 2009; activity change, % at 7.5 µM; Vibrio harveyi JMH597 AI-2 luminescence/OD600 ratio, 9 h; stronger effect = lower value; strain lacks LuxN and CqsS sensors; 0 = neutral-control median; 300,000 compounds, 0.4% hits; in the data active means activity change below about -75%, passing the limit was not always enough;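 further: luminescence divided by OD600 gain over 9 h not by final OD600 alone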
Efflux pump mplx – inhibitors of Candida efflux pumps in yeast, primary screen, S. cerevisiae, Nile Red, multiplex; inhibition, % at 10 µM; 330,000 compounds, 0.44% hits; S. cerevisiae Candida pump triplex;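 active means plate passing quality check with inhibition over a set limit, or well fluorescence over plate mean plus 4 SD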;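 further: Nile Red retained in pooled yeast measured as flow cytometry median fluorescence; 0% = buffer negative control and 100% = Enniatin B positive control; higher means more Nile Red kept so more efflux inhibition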
V-ATPase pHluor – regulators of yeast V-ATPase proton pumping, primary screen, pHLuorin cytosolic pH fluorescence; 350,000 compounds, 0.37% hits; response, % at 10 µM; S. cerevisiae; in the data active means response mostly above about 7.3%, no sharp cut-off; inactive means mostly below about 5.4%; further: actives read high
Yeast Mot1 SUMO – growth restoration of Mot1-301 yeast on galactose, dose response, SUMO pathway inhibitor project, whole organism, S. cerevisiae, ATP luminescence, cherry-picked samples | AID 493004, 2010 | S. cerevisiae Mot1-301 galactose growth, 24 h; -100 = growth of slx-deleted rescue strain | 2,300 tested, under 10 active | growth activity, percent, % at 42 µM | shares compounds with SUMO Mot1 rescue;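 active means Signal drops as the depositor expects, and the fitted half-maximal dose is no more than ten times the top valid tested dose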;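 further: more negative values mean stronger growth rescue toward the control strain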
* hit, by the source's call; nt = not tested or not shown; + = active, no number; [ ] = another dose, or the depositor's remark.

SMILES | ATG4B inhibitor | SUMO Mot1 rescue | AI-2 QS modul | Efflux pump mplx | V-ATPase pHluor | Yeast Mot1 SUMO
CC(=O)c1cccc(NC(=O)N2CCC(c3nnc(SCC(N)=O)n3C)CC2)c1 | -4 | nt | 13 | 0 | 5 | nt
O=C(O)C1CCN(C(=O)c2ccc3c(c2)OCO3)CC1 | -12 | 6 | 2 | 0 | 2 | nt
CCCc1ccccc1OCCNC(C)=O | 4 | + | 29 | 0 | -1 | 0
COc1ccc(/C=N\Nc2ccc([N+](=O)[O-])cc2)c(C(=O)O)c1OC | -5 | 455* | -4 | 0 | 1 | 0
CC(C)(C)NC(=O)NC(=O)CSc1ncccn1 | -4 | -13 | 17 | 0 | 3 | nt
O=C(NCCc1cnccn1)C1CCC(=O)N(Cc2ccc(Cl)cc2)C1 (stereo not given) | 3 | 523* | 6 | 0 | -1 | 0
O=C(COC(=O)CCC(=O)c1cccs1)Nc1ccc(S(=O)(=O)N2CCOCC2)cc1 | -4 | -4 | 12 | 0 | 3 | nt
COc1cc2nc(CSc3ncn[nH]3)[nH]c(=O)c2cc1OC | -5 | 556* | 23 | 0 | -2 | 0
CC1(OC(=O)CCc2ccccc2)C(=O)C=C2C=C(c3ccc(C#N)cc3)N(C3CCCC3)C=C2C1=O (stereo not given) | -8 | 645* | 34 | 0 | -2 | 0
COc1ccc(NC(=O)CN(C)C(=O)/C=C/c2cn(-c3ccccc3)nc2-c2ccc(F)cc2)cc1 | -14 | 567* | 14 | 0 | -1 | 1
CC(=O)CSc1nnc(-c2cnccn2)n1-c1ccccc1 | -1 | nt | 24 | nt | 2 | nt
COc1nc(OC)nc(N2CCC(C(=O)NC3CCCCCC3)CC2)n1 | 3 | 382* | 11 | 0 | -3 | 1
O=C(Nc1ccc2oc(-c3ccccc3F)nc2c1)c1ncn[nH]1 | -3 | + | 8 | 0 | -2 | 1
O=C1NC(Cc2c[nH]c3ccccc23)C(=O)N1Cc1ccc(CN2C(=O)NC(Cc3c[nH]c4ccccc34)C2=O)cc1 (stereo not given) | -17 | 572* | 12 | 0 | 0 | 1
CN(CC(=O)Nc1ccc(N2CCOCC2)cc1)CC(=O)Nc1ccc(N2CCOCC2)cc1 | -3 | -22 | 22 | 0 | -4 | nt
COc1ccccc1NC(NC(=O)c1ccco1)C(=O)c1ccccc1 (stereo not given) | 2 | 839* | 8 | 0 | -3 | 0
CCNC(=O)N1C[C@H]2CON(C)[C@H]2C[C@H]1c1ccccc1Br | nt | nt | nt | nt | 2 | nt
N/C(=N\NC(=O)c1sccc1OCc1ccc(Cl)cc1Cl)c1ccccn1 | -10 | 529* | -1 | 0 | 1 | 0
Nc1nc(-c2ccccc2)c(N=Nc2ccc(Cl)cc2)s1 | 7 | 4 | 20 | 0 | 4 | nt
Cc1ccc(NC(=O)CN(C)C(=O)c2cccc(Br)c2)cc1 | -1 | 695* | 29 | 0 | 0 | 0
CC(=O)c1ccc(Oc2ccc(C(=O)c3ccc(C)c(C)c3)cc2[N+](=O)[O-])cc1 | 8 | 61 | 15 | 1 | -2 | nt
CCOC(=O)CC1COCCN1Cc1cn[nH]c1-c1cc(OC)c(OC)c(OC)c1 (stereo not given) | 0 | 100 | 1 | 0 | -3 | nt
Cc1cc(Nc2ccc(C)c(Br)c2)n2nc(C)nc2n1 | 1 | 11 | 30 | 0 | -3 | nt
Cc1sc(NC(=O)c2ccc(F)cc2)c(CN2CCCCCC2)c1C | 22 | 497* | 15 | 0 | 0 | 1
Cc1c(NC(=O)c2cc3ccccc3o2)c(=O)n(-c2ccccc2)n1C | -2 | 83 | -13 | 0 | 6 | nt
SMILES | ATG4B inhibitor | SUMO Mot1 rescue | AI-2 QS modul | Efflux pump mplx | V-ATPase pHluor | Yeast Mot1 SUMO
CCCSc1ccc([C@H]2N[C@@](CC(C)C)(C(=O)OC)[C@H]3C(=O)N(CC)C(=O)[C@@H]23)cc1 | -5 | -20 | nt | 0 | 1 | nt
C/C=C(/C)C(=O)OC1c2c(ccc3ccc(=O)oc23)OC(C)(C)C1OC(=O)/C(C)=C\C (stereo not given) | -7 | 730* | 7 | 1 | -1 | 1
COc1ccc(-c2nc(NC(=O)CCNC(=O)c3ccco3)sc2C)cc1 | -13 | 368* | 15 | 0 | -2 | 0
COc1cc(C2NC(=O)C(C#N)=C(Nc3cccc(C)c3)S2)ccc1O (stereo not given) | 3 | -2 | 10 | 0 | 0 | nt
CCCc1c(C(=O)N/N=C(\C)c2ccc3c(c2)OCO3)nnn1-c1nonc1N | nt | nt | nt | nt | 0 | nt
Cc1ccc(-c2cc(C(=O)NCCc3ccc(S(N)(=O)=O)cc3)c3ccccc3n2)cc1 | -11 | -9 | -3 | 0 | 1 | nt
CC(=O)Nc1ccc(NC(=O)C(C)OC(=O)c2c(NC(C)=O)sc(C)c2C)cc1 (stereo not given) | -6 | 49 | nt | 0 | nt | nt
O=C(COc1cccc(C(F)(F)F)c1)Nc1ccc(S(=O)(=O)N2CCCCC2)cc1 | -4 | 14 | -18 | 0 | 0 | nt
CCOC(=O)N1CCN(c2cc3[nH]c(=S)[nH]c3cc2F)CC1 | 2 | 400* | 15 | 0 | 1 | 0
COc1ccc(OC)c(NC(=O)CSc2ncnc3sc(C)cc23)c1 | 15 | nt | nt | nt | 3 | nt
Cc1ccccc1OCc1nc(-c2cccnc2)no1 | 3 | -20 | -48 | 0 | 0 | nt
O=S(=O)(Nc1ccc(-c2nc3cccnc3s2)cc1)c1cc(F)ccc1F | -13 | 370* | -12 | 0 | -1 | -1
Cc1sc2ncn(C(C)C(=O)OC3CCCCC3)c(=O)c2c1C (stereo not given) | 1 | 379* | 4 | 0 | 2 | 0
CC(C)(C)c1ccc(S(=O)(=O)Nc2cccc(C3OCCCO3)c2)cc1 | -5 | 2 | -1 | 0 | 0 | nt
Cc1ccc2c(c1)N(CC(=O)NCC1CCCO1)C(=O)C(C)O2 (stereo not given) | -3 | 522* | 20 | 0 | 1 | 0
COC(=O)C1C(c2ccc(OC)c(OC)c2)NC(c2ccc(OC)c(OC)c2)C(C(=O)OC)S1(=O)=O (stereo not given) | -17 | 520* | -4 | 0 | 8 | 0
Cc1ccc(C(=O)O/N=C(\N)c2cccc([N+](=O)[O-])c2)cc1 | -2 | -15 | 1 | 0 | 0 | nt
Oc1c(Cl)cc(Cl)cc1/C=N/c1nc(-c2ccc(Cl)cc2)cs1 | 37 | 719* | 4 | 0 | -2 | -1
CN(CP(=O)(O)C(O)c1ccccc1)S(C)(=O)=O (stereo not given) | -8 | 935* | 5 | 0 | 0 | 0
Cc1ccc(S(=O)(=O)Nc2ccccc2N=Cc2c(F)c(F)c(F)c(F)c2F)cc1 | 13 | nt | nt | nt | -1 | nt
CC(C)c1cc(N2CCOCC2)n2ncc(-c3ccccc3)c2n1 | -7 | 489* | 36 | 0 | -1 | 0

Compound activity as filed in PubChem BioAssay.
